We go through 13 compounds from PubChem BioAssay (NCI).

Some test systems named below: HCT-15 colon; HT29 colon; SNB-75 CNS; SNB-19 CNS; U251 CNS; PC-3 prostate; SK-MEL-5 melanoma; UACC-62 melanoma; LOX IMVI melanoma; SK-MEL-28 melanoma.
Holding throughout (experiment): NCI-60 one-dose screen, 48 h (100 = growth as untreated, 0 = no growth, -100 = all killed)
Details in all cases: 10 µM unless noted

The panel holds about 83,000 compounds, 20% with a hit somewhere; the sample as a whole holds those more often.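 Plates (96-well) were seeded with cells, treated with compound at one concentration, and incubated for 48 hours before percent growth was determined.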 Unmarked numbers belong to inactive results. Active and inactive are the calls of the source. The calls were made as follows: active = growth percent below 10; inactive = the rest.

For `CCCCCN(CCCCC)C(=O)C(CCC(=O)O)NC(=O)c1ccc(Cl)c(Cl)c1` (stereo not given), the growth in the test with HCT-15 colon is 112%; in the test on HT29 colon it was 109%; in the test with SNB-75 CNS, 93.3%; with SNB-19 CNS it was 112%; in the test on U251 CNS, 101%; in the test with PC-3 prostate, 93%. The growth with SK-MEL-5 melanoma is 90.5%; with UACC-62 melanoma, 98.4%; with LOX IMVI melanoma, 99.9%; with SK-MEL-28 melanoma, 105%.
As to `CC(C)C/C=C/C=C/C(=O)N[C@@H](CC(N)=O)C(=O)N[C@@H]1C(=O)N[C@H](c2ccc(O)cc2)C(=O)N[C@H](CCCN)C(=O)N[C@H]([C@@H](C)O)C(=O)N[C@H](c2ccc(O)cc2)C(=O)N[C@H](c2ccc(O)cc2)C(=O)N[C@H]([C@H](C)O)C(=O)N[C@H](Cc2ccccc2)C(=O)N[C@H](CCCN)C(=O)N[C@H](c2ccc(O[C@H]3O[C@@H](CO)[C@@H](O)[C@@H](O)[C@H]3O[C@@H]3O[C@H](CO)[C@H](O)[C@H](O)[C@@H]3O)cc2)C(=O)N[C@H]([C@H](C)O)C(=O)N[C@H](c2ccc(O)cc2)C(=O)NCC(=O)N[C@H](CC(C)C)C(=O)N[C@H](C)C(=O)N[C@H](c2ccc(O)c(Cl)c2)C(=O)O[C@@H]1C(N)=O`, the growth in the test with HCT-15 colon was 70%; in the test with HT29 colon, 24.2%; with SNB-75 CNS it was 81.9%; in the test with SNB-19 CNS, 21%; with U251 CNS, -19% (active); with PC-3 prostate, 83.3%. Besides, the growth in the test on SK-MEL-5 melanoma was 26.2%; in the test with UACC-62 melanoma, -4.24% (active); in the test on LOX IMVI melanoma, 36.8%; with SK-MEL-28 melanoma, 22.8%.
Take `O=C(O)C(CCc1ccccc1)NCc1ccccc1` (stereo not given): the growth in the test with HCT-15 colon is 99.2%; in the test on HT29 colon it was 96.2%; in the test with SNB-75 CNS, 90.3%; with SNB-19 CNS, 97.5%; in the test on U251 CNS, 107%; in the test with PC-3 prostate, 91.3%. In addition, the growth in the test with SK-MEL-5 melanoma is 109%; in the test on UACC-62 melanoma it was 94.5%; with LOX IMVI melanoma, 92%; in the test with SK-MEL-28 melanoma, 107%.
Regarding `CCNC(=O)c1ccc2c(c1)nc(-c1ccc(Cl)cc1)n2-c1cc(C(C)(C)C)[nH]n1`, the growth in the test with HCT-15 colon is 45.2%; in the test on HT29 colon it was 26%; with SNB-75 CNS it was 34.2%; in the test on SNB-19 CNS, 60.5%; with U251 CNS, 46.5%; in the test with PC-3 prostate, 44%. For the same compound, the growth was 11.5% with SK-MEL-5 melanoma, 38.6% in the test with UACC-62 melanoma, 33.1% in the test with LOX IMVI melanoma and 41.6% in the test with SK-MEL-28 melanoma.
As to `CN(C)c1nc(-c2cccs2)n2nc(-c3ccc(Cl)cc3)cc2n1`, the growth in the test on HCT-15 colon was 92%; in the test on HT29 colon, 33.2%; in the test on SNB-75 CNS it was -50.4% (active); in the test with SNB-19 CNS it was 21.1%; in the test with U251 CNS, 7.58% (active); in the test with PC-3 prostate, 47.1%. Besides, the growth in the test on SK-MEL-5 melanoma is 64.2%; in the test with UACC-62 melanoma, 70.7%; in the test with LOX IMVI melanoma, 26.5%; in the test on SK-MEL-28 melanoma, 79.2%.
On to `CCOC(=O)c1cc(N)nc2ccccc12`, for which the growth in the test with HCT-15 colon is 107%; in the test with HT29 colon, 97.4%; in the test on SNB-75 CNS, 112%; in the test on SNB-19 CNS, 106%; in the test with U251 CNS, 103%; in the test with PC-3 prostate it was 104%. In addition, the growth in the test with SK-MEL-5 melanoma was 106%; in the test on UACC-62 melanoma it was 108%; in the test on LOX IMVI melanoma, 96.7%; in the test on SK-MEL-28 melanoma, 123%.
`CCN1C(=O)N(CC)C2C1N=C(SC)N2/N=C/C=C/c1ccccc1OC` (stereo not given): the growth was 7.58% (active) in the test on HCT-15 colon; 3.96% (active) in the test with HT29 colon; 44.6% in the test on SNB-75 CNS; 15.4% in the test on SNB-19 CNS; 16.1% with U251 CNS; 18.4% with PC-3 prostate. Moreover, the growth in the test with SK-MEL-5 melanoma was 0.74% (active); with UACC-62 melanoma it was 30.5%; with LOX IMVI melanoma, 14.6%; in the test with SK-MEL-28 melanoma it was 51.5%.
As to `COc1cnc2c(c1)C(=O)c1c-2n(CCCNC(C)C)c(=O)c2cc(Cl)ccc12`, the growth is -47.2% (active) with HCT-15 colon; -90.6% (active) in the test with HT29 colon; 10.4% with SNB-75 CNS; -23.2% (active) in the test with SNB-19 CNS; -86.6% (active) with U251 CNS; -51.7% (active) in the test with PC-3 prostate. The growth in the test on SK-MEL-5 melanoma was -81.3% (active); in the test with UACC-62 melanoma it was -62.8% (active); with LOX IMVI melanoma, -88.1% (active); with SK-MEL-28 melanoma it was -89.7% (active).
In the case of `CCCCn1cnc2c(SCc3ccc([N+](=O)[O-])cc3)nc(N)nc21`, the growth was 88.2% with HCT-15 colon; 98.6% with HT29 colon; 95.7% in the test on SNB-75 CNS; 86% in the test on SNB-19 CNS; 90.6% with U251 CNS; 89.8% in the test with PC-3 prostate. Further, the growth in the test on SK-MEL-5 melanoma is 85.8%; in the test on UACC-62 melanoma, 80.4%; with LOX IMVI melanoma it was 88%; with SK-MEL-28 melanoma it was 117%.
As for `COc1ccc(/C(C)=N/NC(=O)c2ccc(S(C)(=O)=O)cc2)cc1OC`, the growth in the test on HCT-15 colon is 97.9%; in the test with HT29 colon it was 117%; in the test on SNB-75 CNS it was 85.9%; in the test with SNB-19 CNS, 105%; in the test on U251 CNS it was 104%; in the test on PC-3 prostate it was 99.3%. Further, the growth with SK-MEL-5 melanoma was 106%; in the test with UACC-62 melanoma it was 102%; in the test with LOX IMVI melanoma it was 106%; with SK-MEL-28 melanoma, 105%.
As for `CCn1c(Cc2ccccc2Nc2c(Cl)cccc2Cl)nnc1SCC(=O)Nc1ccccc1C(F)(F)F`, the growth was 84.6% in the test on HCT-15 colon; 81.8% in the test with HT29 colon; 92.9% in the test on SNB-75 CNS; 86.5% in the test with SNB-19 CNS; 93.3% in the test on U251 CNS; 67.4% in the test with PC-3 prostate. Moreover, the growth was 92% with SK-MEL-5 melanoma, 63.1% with UACC-62 melanoma, 93.9% in the test on LOX IMVI melanoma and 107% in the test on SK-MEL-28 melanoma.
Turning to `COc1cccc(C2C(C#N)=C(N)Oc3cc4c(cc32)OCO4)c1` (stereo not given), the growth in the test on HCT-15 colon was 16.4%; in the test with HT29 colon, 8.91% (active); in the test on SNB-75 CNS, 8.73% (active); in the test with SNB-19 CNS it was 39.2%; in the test with U251 CNS it was 23.4%; in the test with PC-3 prostate it was 27.4%. Also, the growth was 4.73% (active) in the test with SK-MEL-5 melanoma, 33.6% in the test with UACC-62 melanoma, 23.1% in the test on LOX IMVI melanoma and 43% in the test on SK-MEL-28 melanoma.
Consider `NS(=O)(=O)c1ccc(CCn2c(SCC(=O)N/N=C/c3ccccc3O)nc3ccccc3c2=O)cc1`, for which the growth with HCT-15 colon is 59.9%; in the test on HT29 colon it was 10% (active); in the test with SNB-75 CNS it was 23.8%; with SNB-19 CNS, 49.1%; in the test on U251 CNS it was 26.8%; in the test with PC-3 prostate it was 36.1%. Moreover, the growth with SK-MEL-5 melanoma is 30.5%; in the test with UACC-62 melanoma, 48.8%; in the test with LOX IMVI melanoma it was 43.9%; in the test on SK-MEL-28 melanoma, 76.5%.
